Consider 62 compounds from PubChem BioAssay AID624288 (National Center for Advancing Translational Sciences (NCATS), 2012).

The campaign covered roughly 340,000 compounds. About 1,400 (0.41%) were called active. Entries that show only a call come without a potency. Another 4% or so got no clear call; they are omitted. Calls follow the shape of the full dose curve; cell line not stated here. The sample as a whole holds a higher share of actives than the screen did.
Potency is read from the fitted curve at half-maximal effect.

This experiment is described as follows: qHTS for Antagonists of gsp, the Etiologic Mutation Responsible for Fibrous Dysplasia/McCune-Albright Syndrome: qHTS. Also: nearly all actives have a fitted effect of over 65% in size. The settings on record: gsp-mutant cells, cAMP HTRF, 30 min; series mostly up to 76.9 µM. The method in brief:
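HTRF cAMP read-out (cAMP-d2 plus anti-cAMP antibody-K in lysis buffer, 30 min RT). Before lysis, cells are exposed to compounds with […] for 30 min at 37C in DPBS containing Ca/Mg, BSA and Tween 20.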
Consider `O=S1(=O)CSCS(=O)(=O)C1`, for which the Potency result was “inactive”.
Turning to `COC(=O)Cn1nc(-c2ccccc2)c2cc(Cl)ccc21`, the Potency was 31.6 µM (active).
As to `c1ccc(CCc2ccccn2)cc1`, the Potency result is “inactive”.
The result for `O=C(Nc1nc(-c2ccc3c(c2)OCO3)cs1)c1ccncc1` reads 39.8 µM (active).
Turning to `Cc1nn(-c2ccc([N+](=O)[O-])cc2)c(N)c1-c1ccccc1`, the Potency result is “inactive”.
The value for `O=C1NC(c2ccccc2)Cc2ccncc21` (configuration not stated) was “inactive”; that for `O=C1NC(=O)C(CCc2ccccc2)(c2ccccc2)N1` (configuration not stated) was “inactive”; that for `O=C(CSc1nnc(C2CC2)n1Cc1ccccc1)Nc1cccnc1Cl` was 7.94 µM (active).
As to `CC1(C)N=C(N)NC(Nc2ccc(Cl)cc2)=N1`, the Potency entry was “inactive”.
The value for `CC(=O)OC1CCC2(C)C(=CCC3C4CC(=O)N(O)C(=O)C4(C)CCC32)C1` (configuration not stated) was “inactive”; that for `COc1ccc(CCN2CC(C(=O)OCC(=O)NCc3ccccc3Cl)CC2=O)cc1OC` (configuration not stated) was “inactive”.
The value for `CN(CCO)S(=O)(=O)c1ccc2c(c1)C(=O)c1cc(S(=O)(=O)N(C)CCO)ccc1-2` was 8.91 µM (active); that for `Cc1sc2ncnc(N3CCC(C(=O)Nc4nc5ccc(Cl)cc5s4)CC3)c2c1C` was “inactive”; that for `Cc1cc(NC(=O)c2cc3ccccc3o2)no1` was “inactive”.
The value for `Oc1cccc(C2c3[nH]c4ccccc4c3CCN2Cc2cnn(-c3ccccc3)c2)c1` (configuration not stated) was “inactive”; that for `CC(NC(=O)CCC(=O)N1CCN(S(=O)(=O)c2ccc(Cl)cc2)CC1)c1ccccc1` (configuration not stated) was “inactive”; that for `CSc1ncc(Cl)c(C(=O)Nc2cc(C)ccc2C)n1` was “inactive”.
In the case of `COc1cc(Cl)c(S(=O)(=O)n2cnc(C)c2)cc1Cl`, the Potency result is “inactive”.
The value for `Cc1nn(-c2ccccc2)c(C)c1NC(=O)CCl` was “inactive”; that for `CCc1ccc(C(=O)NNC(=O)C2CCN(c3ncnc4sc(C)c(C)c34)CC2)cc1` was “inactive”.
Consider `O=C(CCNC(=O)c1ccccc1)Nc1nc2ccccc2s1`, for which the Potency entry was “inactive”.
The result for `COc1ccc(C(=O)OCC(=O)c2ccc(C)c(S(=O)(=O)N3CCOCC3)c2)cc1OC` reads 28.2 µM (active); that for `Cc1ccc2c(O)c(Cc3ccccc3)c(=O)[nH]c2n1`, “inactive”; that for `O=C1C[C@@H]2c3c(cccc3CN1Cc1ccccc1)C[C@@H](O)[C@H]2O`, “inactive”.
Turning to `O=C(NN=Cc1ccc([N+](=O)[O-])cc1)C1CC1`, the Potency entry is “inactive”.
With `COc1ccc(/C=C2\SC(=O)N(CCC(=O)NC3CCS(=O)(=O)C3)C2=O)cc1` (configuration not stated), the Potency entry is “inactive”.
The value for `Nc1nonc1-n1nnc(C(=O)N/N=C/C2CCCCC2)c1-c1ccccc1` was “inactive”; that for `Cc1ccc(NC(=O)Nc2cccnc2)cc1` was “inactive”; that for `O=C(O)c1ccccc1/C=N/Nc1ccc(S(=O)(=O)Nc2ccc(Cl)cc2)cc1[N+](=O)[O-]` was “inactive”.
With `O=C(Nc1cccc(S(=O)(=O)Nc2ccc(Cl)cc2)c1)c1ccc2c(c1)OCCO2`, the Potency is 35.5 µM (active).
The value for `CN(C(=O)c1cccc(NC(=O)Cc2ccc(NC(=O)C3CCCN(C(=O)C4CCCC4)C3)cc2)c1)C1CCC1` (configuration not stated) was “inactive”.
The result for `CCCCCCCCNS(=O)(=O)CCNC1CCCCC1` reads “inactive”.
The result for `Cc1cc(N2C(=O)C(=O)/C(=C(/O)c3ccccc3)C2c2cccc(Br)c2)no1` (configuration not stated) reads “inactive”; that for `CCOc1ccc(NC(=O)c2nc(SCC)ncc2Cl)cc1`, “inactive”; that for `NC(=O)c1ccc(N2CCCC2)nc1`, “inactive”.
As for `O=[N+]([O-])c1cc(Cl)cc(/C=N/NC(=S)Nc2cc(S(=O)(=O)N3CCOCC3)ccc2Cl)c1O`, the Potency is 50.1 µM (active).
`COc1ccc(C2c3[nH]c4ccccc4c3CCN2CCCn2cccn2)cc1C` (configuration not stated): the Potency result was “inactive”.
With `CSc1nnc(NC(=O)c2nc(S(=O)(=O)Cc3ccc(C)cc3)ncc2Cl)s1`, the Potency was 15.8 µM (active).
The value for `N=C1C(c2nc3ccccc3s2)=C(O)CN1NC(=O)c1ccc([N+](=O)[O-])cc1` was “inactive”; that for `O=C(Nc1cccc(Br)c1)c1ccc2snnc2c1` was “inactive”.
Take `CC(=O)OCC1(O)CC23CCC4c5ccoc5CCC4(C)C2CCC1C3` (configuration not stated): the Potency result is “inactive”.
With `CNc1nc(=O)n(C2CCCO2)cc1C` (configuration not stated), the Potency entry was “inactive”.
The value for `CSCCC(NC(=O)COc1ccccc1)C(=O)N1CCN(c2cccc(C(F)(F)F)c2)CC1` (configuration not stated) was “inactive”.
The value for `CN(C)/N=C/c1cc(Cl)cc([N+](=O)[O-])c1O` was “inactive”.
Turning to `Cc1ccc(SCC(=O)N2CCN(c3ccc(F)cc3)CC2)cc1`, the Potency result was “inactive”.
The value for `COCCSc1nnc(NC(=O)CCS(=O)(=O)Cc2ccccc2)s1` was “inactive”; that for `CC(C)=CCc1ccc(O)c(=O)cc1C(C)C` was “inactive”.
As to `CN(C)C(=S)N=c1ssc(=S)n1Cc1ccco1`, the Potency entry is “inactive”.
Regarding `O=C(O)c1ccc(NS(=O)(=O)c2ccc3c(c2)C(=O)c2cc(S(=O)(=O)Nc4ccc(C(=O)O)cc4)ccc2-3)cc1`, the Potency result was “inactive”.
In the case of `COc1ccc(/C=C/C(=O)N2CCCC2)cc1OC`, the Potency result is “inactive”.
Take `Cc1nnc(SCC(=O)Nc2cccc(N)c2)n1-c1ccccc1`: the Potency entry was “inactive”.
`CC(=O)Nc1ccc(S(=O)(=O)N2CCN(CCCOc3cc(C)ccc3C)CC2)cc1`: the Potency was 31.6 µM (active).
The value for `CCOC(=O)N1CCN(C(=O)CN(c2ccc(C)c(C)c2)S(=O)(=O)c2ccccc2)CC1` was “inactive”; that for `CCOC(=O)c1ccccc1NC(=O)CSc1nc2c(sc(=S)n2CC)c(=O)[nH]1` was “inactive”.
The result for `O=[N+]([O-])c1ccccc1/C=N/n1c(COc2ccccc2)n[nH]c1=S` reads “inactive”.
Consider `Cc1nn(Cc2ccc(F)cc2)c(C)c1NC(=O)c1noc2c1CCc1ccccc1-2`, for which the Potency is 35.5 µM (active).
As for `Cc1cccc(CS(=O)(=O)c2ncc(Cl)c(C(=O)Nc3ccc(F)cc3)n2)c1`, the Potency is 50.1 µM (active).
The value for `O=c1[nH]n(-c2ccc([N+](=O)[O-])cc2)c(=O)c2ccccc12` was “inactive”; that for `COc1ccc(/C=N/NC(=O)Nc2ccc3nsnc3c2)c(OC)c1` was “inactive”; that for `Cc1ccc(S(=O)(=O)N2CCC(C(=O)N3CCCCCCC3)CC2)cc1` was “inactive”.
The value for `O=C(CC(O)(C(F)(F)F)C(F)(F)F)Nc1ccc(Cl)c(Cl)c1` was 7.08 µM (active); that for `O=C(CCCCCn1c(=S)[nH]c2cc3c(cc2c1=O)OCO3)N1CCN(c2ccc(F)cc2)CC1` was “inactive”.
